High-throughput results as filed in PubChem BioAssay.
Pin1 inhibitor: inhibitors of human Pin1. Q13526. Pin1 FP peptide displacement, HiFluor488, 10 min. Potency, µM (series often up to 115 µM), inactives show top-dose activity, negative = inhibition, hits mostly inhibitors. hit rate 0.009% among 390,000. AID 504891; active means well fitted inhibition curve with a large enough effect in the polarisation, with a control signal flat, not every such curve was filed as active; inconclusive means small, poorly fitted or top-dose-only effect, or effect the other way, or a change in a side signal; inactive means no such curve, though single readings can be large or run the other way; the % refers to the polarisation; further: on the % scale 0 is the no-effect control and ±100 the full control effect
Target sequence (Q13526 whole entry, looked up): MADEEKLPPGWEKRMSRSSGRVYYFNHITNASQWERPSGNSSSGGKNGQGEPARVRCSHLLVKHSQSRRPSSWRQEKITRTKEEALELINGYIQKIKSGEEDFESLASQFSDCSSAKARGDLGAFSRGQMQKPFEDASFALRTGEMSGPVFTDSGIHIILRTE
Tb PFK inh: T. brucei PFK enzyme inhibition; T. brucei PFK, ADP-Glo luminescence; Potency, µM (series often up to 57.5 µM), without a hit: top-dose activity, negative = inhibition, actives largely listed as inhibitors; hit rate 0.17% among 330,000; AID 485367;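 further: 0% = uninhibited 1x PFK enzyme wells and -100% = no-enzyme wells; nearly all actives have a fitted effect of over 60% in size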
Target sequence (O15648 whole entry, looked up): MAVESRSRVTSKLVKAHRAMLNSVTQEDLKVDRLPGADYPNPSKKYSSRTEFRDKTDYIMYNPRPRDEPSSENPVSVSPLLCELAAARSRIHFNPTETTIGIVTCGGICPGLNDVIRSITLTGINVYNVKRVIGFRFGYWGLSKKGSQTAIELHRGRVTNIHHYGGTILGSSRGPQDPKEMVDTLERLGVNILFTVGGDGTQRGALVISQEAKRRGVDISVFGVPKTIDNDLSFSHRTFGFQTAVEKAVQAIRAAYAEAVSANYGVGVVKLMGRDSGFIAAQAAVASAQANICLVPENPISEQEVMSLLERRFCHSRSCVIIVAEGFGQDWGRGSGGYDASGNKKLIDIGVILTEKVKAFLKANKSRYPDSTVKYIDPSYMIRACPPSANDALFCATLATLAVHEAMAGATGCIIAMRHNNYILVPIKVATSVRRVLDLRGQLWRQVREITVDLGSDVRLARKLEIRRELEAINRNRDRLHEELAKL
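Luminescent ADP detection (ADP-Glo, two-step: ATP depletion then ADP-to-ATP conversion for luciferase) reported PFK activity after 45 min room-temperature reaction of 1.25 nM enzyme with 0.5 mM F6P and 0.1 mM ATP at pH 8.0.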
S-ASM inh: inhibitors of human secretory acid sphingomyelinase; placental ASM, HMU-PC fluorogenic substrate, 60 min; Potency, µM (series often up to 57.5 µM), for the others: at the top dose activity change, negative = inhibition, hits mostly inhibitors; hit rate 0.006% among 340,000; AID 504937
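Human placenta-derived ASM preincubated with compound 10 min at room temperature, then reacted with 9 uM (final) fluorogenic HMU-PC substrate for 60 min at 37 C. Stop solution raises pH to 10; fluorescence read at Ex 386/Em 447 nm.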
VDR inhibitor: vitamin D3 receptor (human) inhibition; Potency, µM, without a hit: max response, negative = inhibition, most hits filed as inhibitors; VDR-SRC2-3 peptide fluorescence polarization, 2 h; hit rate 0.93% among 400,000; P11473; further: on the % scale 0 is the no-effect control and ±100 the full control effect
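Fluorescence polarization assay measuring small-molecule disruption of VDR binding to the coregulator peptide SRC2-3. Compounds were pin-transferred (23 nl) into the reagent mix and incubated 2 h at room temperature before reading.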
PLK1 PBD inh: blocks phosphopeptide binding to human PLK1 polo-box domain. Potency, µM, for inactives: max response, negative = inhibition, actives largely listed as inhibitors. AID 720504. hit rate 2.8% among 360,000. Plk1 PBD binding of FITC phosphopeptide, fluorescence polarization; further: series mostly up to about 57 µM; on the % scale 0 is the no-effect control and ±100 the full control effect; nearly all actives have a fitted effect of over 65% in size
TDP1 inh: inhibitors of human tyrosyl-DNA phosphodiesterase TDP1 | recombinant TDP1, AlphaScreen DNA substrate cleavage | Q9NUW8 | hit rate 0.28% among 350,000 | Potency, µM (series often up to 130 µM), inactives show at the top dose activity change, negative = inhibition, most hits filed as inhibitors; further: on the % scale 0 is the no-effect control and ±100 the full control effect; nearly all actives have a fitted effect of over 40% in size
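AlphaScreen read-out: signal falls as enzyme removes the 3' tyrosine-FITC from a 5'-biotinylated DNA oligo (15 nM, 5 min, RT). Enzyme was E. coli-made recombinant Tdp1 at 1 nM, exposed to compound for 15 min beforehand; beads 10 ug/ml, 10 min.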
The depositor's hits bear a star; ? = inconclusive; · = not tested or not shown; ! = not active in a repeat; [ ] = dose if it differs, or a comment. Compounds with a hit are over-represented: about 3.1% of the library has one in this group of screens. Unless noted, the call rests on the fitted dose curve; in most records, active means well fitted curve in the direction sought with a large enough effect; inconclusive means small, poorly fitted or top-dose-only effect, or another doubt; inactive means no such curve, though single readings can be large; an effect the other way counts as inactive or inconclusive. Potency means the concentration at half of the fitted maximal effect.

SMILES	Pin1 inhibitor	Tb PFK inh	S-ASM inh	VDR inhibitor	PLK1 PBD inh	TDP1 inh
Cc1cc(C)cc(C(=O)NCCCc2ccccc2)c1	-1%	-7%	-1%	3%	5%	0%
CC1(C)CC2CN(C(=O)Cc3ccccc3)C(C)(C2)C1 (stereo not drawn)	-4%	-4%	3%	-10%	21µM*	5%
CCN(C(=O)CSc1nc(-c2ccccc2)no1)c1cccc(C)c1	2%	·	·	-10%	·	-3%
CCOC(=O)N1CCN(C(=O)CSc2nnc(-c3cccc(OC)c3)o2)CC1	2%	8%	-2%	?	3.4µM*	4%
O=C(NC1CCCC1)c1ccc(CSc2nc3cccnc3n2Cc2ccccc2F)cc1	22%	·	·	5%	·	1%
CC1CCN(c2nc(-c3ccco3)c3c(c2C#N)CC(C)(C)OC3)CC1	9%	8%	302%	50µM*	?	-7%
O.O.[Mn].[Mn].[Mn].[OH-].[OH-]	·	·	·	·	·	-1%
Cc1nn(CC(O)CN2c3ccccc3Sc3ccccc32)c(C)c1Br (stereo not drawn)	5%	3%	-10%	?	3.8µM*	7%
O=C(COC(=O)c1ccco1)Nc1ccccc1[N+](=O)[O-]	-7%	1%	2%	-21%	-6%	1%
CCCn1c(NC(=O)c2ccc(C)cc2)nc2ccccc21	-9%	0%	-12%	-20%	27µM*	9%
CC(C)CCn1c(O)c(N=NC(=O)Cn2ccc(C(F)(F)F)n2)c2ccccc21	1%	0%	-8%	79µM*	24µM*	6%
O=C(O[C@H]1CN2CCC1CC2)N1CCc2ccccc2[C@@H]1c1ccccc1	·	·	·	1%	·	·
O=C(O)c1ccccc1NC(=S)NC(=O)c1sc2ccccc2c1Cl	-9%	?	6%	?	12µM*	3%
COc1cccc2cc3c(=O)n(-c4ccccc4)nc-3oc12	-16%	19%	0%	-25%	30µM*	0%
CCCCN(CC)CCNC(=O)c1cc2c(=O)oc3ccc(C)cc3c2s1	3%	·	·	-8%	·	1%
CCc1ccc(NC(=O)C(=O)NCC(c2cccnc2)N2CCN(Cc3ccccc3)CC2)cc1 (stereo not drawn)	-11%	·	·	-8%	·	-5%
O=C(CSc1ccc(Cl)cc1)c1ccco1	?	?	-9%	?	9.5µM*	-8%
Nc1sc(-c2ccccc2)cc1C(=O)O	·	4%	·	·	·	-4%
CCC(C)NC(=O)CCSc1nc(-c2ccc(OC)cc2)cc(C(F)(F)F)n1 (stereo not drawn)	-4%	·	·	-1%	·	-1%
O=C(O)c1ccccc1NSc1ccccc1[N+](=O)[O-]	-9%	2%	4%	-20%	11µM*	8%
C[C@H]1[C@H](C)CC[C@]2(C=O)CC[C@]3(C)C(=CC[C@@H]4[C@@]5(C)C[C@@H](O)[C@H](O)[C@@](C)(CO)[C@@H]5CC[C@]43C)[C@H]12	·	·	·	0%	·	12%
CC(C)[C@H](NC(=O)[C@@H]1CSSC[C@H](NC(=O)[C@H](CC(=O)O)NC(=O)[C@H](C)NC(=O)[C@@H](NC(=O)CNC(=O)[C@H](C)N)[C@@H](C)O)C(=O)N[C@@H](Cc2ccccc2)C(=O)N[C@@H](Cc2c[nH]c3ccccc23)C(=O)N[C@@H](CCCCN)C(=O)N[C@@H](Cc2ccc(O)cc2)C(=O)N1)C(=O)O	·	·	·	-5%	·	4%
N#C/C(=C\c1ccc(N2CCOCC2)o1)c1ccccc1	?	?	-20%	-93%	12%	12%
O=c1c2ccccc2nc(SCc2nnc(-c3ccccc3Br)o2)n1-c1ccccc1	22%	-4%	-3%	-2%	-1%	-2%[56.1 µM]
COc1ccc2c(CNC3CCCCCC3)c(C(=O)O)n(Cc3ccc(C)cc3)c2c1	?	·	·	2%	·	5%
SMILES	Pin1 inhibitor	Tb PFK inh	S-ASM inh	VDR inhibitor	PLK1 PBD inh	TDP1 inh
CN(C)c1ccc(C2(c3ccc(N(C)C)cc3)OC(=O)c3cc(N(C)C)ccc32)cc1	·	·	·	·	·	24%
Cc1cnc(C=NNC(N)=S)c2cccc(N)c12	?	·	0%	?	24µM*	·
Cc1ccc2c(c1)c1c3n2CCN(C(=O)c2ccc(C(F)(F)F)cc2)C3CCC1 (stereo not drawn)	4%	·	·	-8%	·	-3%
Cc1cccc(C(=O)NC2CCN(C(=S)NCc3ccco3)CC2)c1	8%	-1%	6%	-16%	-15%	4%
CC(C)CCCC(C)CCCC(C)CCCC(C)C(=O)O (stereo not drawn)	·	·	·	?	·	2%
O=C(CSc1oc(-c2ccc(F)cc2)nc1S(=O)(=O)c1ccc(Cl)cc1)c1ccccc1	?	·	·	14%	·	6%
CCCC1(c2ccccc2)NC(=O)N(C/C=C/Cl)C1=O (stereo not drawn)	-1%	0%	4%	?	27µM*	-2%
CC(=O)N(C1=C(N)C(=O)c2ccccc2C1=O)C(C)C	0%	-26%	-1%	4%	-9%	1%
N#Cc1ccc(S(=O)(=O)N2CCN(S(=O)(=O)c3ccc4c(c3)OCCO4)CC2)cc1	-4%	·	·	·	·	2%
Cc1ccc(S(=O)(=O)/N=C2/NC(=O)/C(=C\c3cc(Br)cc(Br)c3O)S2)cc1	?	?	2%	50µM*	19%	1%
O=C(NCc1ccc2c(c1)OCO2)C1CCCN(S(=O)(=O)c2cccc3nonc23)C1 (stereo not drawn)	?	6%	-1%	-6%	27µM*!	3%
CCCc1cc(=O)[nH]c(SCC(=O)c2c[nH]c3ccccc23)n1	?	-6%	11%	?	19µM*	-4%
Cc1cccc(C(=O)Nc2ccc3nc(SCC(=O)N4CCCC4)sc3c2)c1	22%	·	·	2%	·	2%
COc1ccc(C(=O)O)cc1S(=O)(=O)NC(C)(C)C	-5%	1%	2%	-25%	24µM*	-1%
CC(=O)Nc1ccc(NC(=O)c2nc(S(=O)(=O)Cc3cccc(C)c3)ncc2Cl)cc1	-1%	-3%	-6%	?	13µM*	4%
CN(Cc1ccccc1)Cc1c(O)ccc2ccccc12	0%	-3%	23%	?	?	·
CN(C)c1ccc(C(=N)c2ccc(N(C)C)cc2)cc1	·	·	·	·	·	10%
CC(=O)OC1C(=O)N(Cc2ccccc2)C1c1ccc(C)cc1 (stereo not drawn)	0%	·	0%	-17%	27µM*	·
CC(C)C[C@H](NC(=O)[C@@H](N)Cc1ccccc1)C(=O)N[C@@H](Cc1ccccc1)C(=O)N[C@@H](CCC(N)=O)C(=O)N1CCC[C@H]1C(=O)N[C@@H](CCC(N)=O)C(=O)N[C@@H](CCCN=C(N)N)C(=O)N[C@@H](Cc1ccccc1)C(N)=O	·	·	·	-1%	·	9%
O=C(NC(=S)Nn1cnnc1)c1ccccc1Br	1%	-4%	6%	?	30µM*	·
CN=C1C=CC(=C(c2ccc(N(C)C)cc2)c2ccc(N(C)C)cc2)C=C1	·	·	·	40µM*	·	·
